# PubChem BioAssay AID1458 (National Center for Advancing Translational Sciences (NCATS), 2008)
# In all, about 210,000 compounds went through this assay and about 5,900 (2.8%) were called active. A call without a number means that no potency is given here. About 5% were inconclusive and are not listed. This is one part of a sample in which actives are shown more often than they occur. Calls come from the whole dose curve; as a rule, active = well fitted activation curve with a large enough effect; inconclusive = small, poorly fitted or top-dose-only effect; inactive = no such curve, though single readings can be large or run the other way.
# Test: qHTS Assay for Enhancers of SMN2 Splice Variant Expression; note: nearly all actives have a fitted effect of over 55% in size
# Conditions: HEK293 SMN2-luciferase splicing reporter, luminescence, 30-36 h; series mostly up to 46.1 µM
# Outline: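 HEK293 cells carry an SMN2 minigene-luciferase reporter in which exon 7 inclusion puts luciferase in frame. Cells were seeded at 2000 cells/well, attached for 10-12 hours, then exposed to compounds for 30-36 hours at 37C before ONE-Glo luminescence.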
# Potency is the fitted concentration of half-maximal effect.
Structure (SMILES),Potency,"activity change, positive = activation"
COc1ccc(S(=O)(=O)N(C)C)cc1NC(=O)CSc1ncccn1,inactive,
CCc1nn(CCCC(=O)NC(C)c2ccccc2)c(=O)c2cc3occc3n12 (stereo not drawn),inactive,
COc1ccc(-c2noc(CN(C)S(=O)(=O)c3ccc(C)cc3)n2)cc1,inactive,
COc1ccc(/C=N\NC(=O)c2sc(N)nc2C)cc1OC,inactive,
Cc1ccc2nc(-c3cccc(Br)c3)cc(C(=O)Nn3cnnc3)c2c1,12.6 µM (active),
N#CC(=C1CCCC1)c1nc(-c2ccc(Cl)cc2)cs1,inactive,
COc1ccc2nc(/N=C(\N)NC(=O)Nc3ccccc3)nc(C)c2c1,inactive,
Cc1ccc(S(=O)(=O)n2nc(-c3ccc(Cl)cc3)nc2NCc2ccccc2)cc1,inactive,
Cc1ccc(SCC(=O)Nc2ncc(C)s2)cc1,inactive,
O=C(Cn1c(=S)nc2ccccn21)N1CCc2ccccc2C1,12.6 µM (active),
COC(=O)CSc1nc(C)c2ccc(OC)cc2n1,inactive,
Cc1cccc(C)c1OC(=O)CSc1nnc(-c2ccccc2)o1,inactive,
CCCN1CN=C(NS(=O)(=O)c2ccc(NC(C)=O)cc2)NC1,inactive,
COc1ccccc1C(=O)n1nc(-c2ccccc2)nc1N,inactive,
CCOc1ccc(NC(=O)CSc2c3c(nc4ccccc24)CCCC3)cc1,inactive,
O=C(NC1CC1)c1cccc(Br)c1,inactive,
CC(=O)c1c(C)[nH]c(C(=O)NCc2ccc(C)cc2)c1C,inactive,
O=C(/C=C/c1cnc2ccccc2n1)NC1CCCCCC1,11.2 µM (active),
CCN(CC)S(=O)(=O)c1ccc(C(=O)N=c2sc3cccc(OC)c3n2C)cc1,inactive,
O=C1CCN(C(=S)NCCc2ccccc2)CC1,inactive,
O=C(Nc1ccc2c(c1)CCC2)c1ccc(Br)s1,5.62 µM (active),
CC(C)c1ccc(Nc2nnc(SCC(=O)c3nnc(-c4ccccc4)o3)s2)cc1,10 µM (active),
COc1ccc(C)cc1Nc1nc(-c2c(C)[nH]c3ccccc23)cs1,inactive,

Structure (SMILES),Potency,"activity change, positive = activation"
COC(=O)c1ccc(Cc2ccccc2)o1,inactive,
COc1ccc(C(=O)Cc2cnn(-c3ccccc3)c2)c(O)c1,17.8 µM (active),
COc1cc(Nc2nc(-c3ccc(OC)c(OC)c3)nc3ccccc23)cc(OC)c1,inactive,
CCN(CC)S(=O)(=O)c1ccc2c(c1)N(CC(=O)NCC(C)c1ccccc1)C(=O)CO2 (stereo not drawn),inactive,
COc1ccccc1CNC(=O)c1cc(=O)c2ccccc2o1,inactive,
COc1ccc(/C=C/c2noc(-c3ccccc3O)n2)cc1OC,inactive,
COc1cc(Br)cc2cc(S(=O)(=O)c3ccccc3)c(=O)oc12,inactive,
O=C(Nc1ccon1)c1sc2ccccc2c1Cl,17.8 µM (active),
Cc1nonc1C(=O)N/N=C/c1ccc(O)cc1,,1.94% [at 1.84 µM] (inactive)
N/C(=N\OC(=O)c1ccc([N+](=O)[O-])cc1)c1ccccn1,6.31 µM (active),
CN(C)CCN=c1cc(-c2ccccc2)oc2ccc(Cl)cc12,15.8 µM (active),
COc1ccc(N(CC(=O)NCCc2ccc(Cl)cc2)S(=O)(=O)c2c(C)nn(C)c2C)cc1,inactive,
CSCc1ccc(C(=O)Nc2cc(C)cc(C)c2)cc1,12.6 µM (active),
O=C(Cn1c(=O)n(Cc2ccccc2)c(=O)c2sc3ccccc3c21)Nc1ccccc1F,inactive,
CCOC(=O)c1oc2ccc(S(=O)(=O)n3nc(-c4ccccc4OC)cc3N)cc2c1C,inactive,
O=C(/C=C\c1ccc2c(c1)OCO2)NC1(C(=O)Nc2ccc3c(c2)OCCO3)CCCCC1,inactive,
CCOc1ccc(/C=N/Nc2nncc(-c3ccccc3)n2)cc1OC,inactive,
COc1cc(OC)cc(-c2nc3nc(C)c(CCC(=O)Nc4ccc(C)cc4)c(C)n3n2)c1,inactive,
CC1=C(C(=O)OCC(C)C)C(c2ccc(OCc3ccccc3)cc2)N2C(=O)CCSC2=N1 (stereo not drawn),inactive,
CC(C)c1ccc(NC(=O)NC2CCCCC2)cc1,11.2 µM (active),
O=C(Nc1cccnc1Cl)c1cc(-c2cccc(Cl)c2)on1,inactive,
CCOc1ccc2cc(C#N)c(SCC(=O)OC)nc2c1,11.2 µM (active),
Cc1ccsc1CN(C(=O)c1oc2ccc(Br)cc2c1C)C1CCS(=O)(=O)C1 (stereo not drawn),inactive,

Structure (SMILES),Potency,"activity change, positive = activation"
CCOc1ccc(C(=O)c2cn(Cc3ccccc3OC)c3ccc(F)cc3c2=O)cc1,inactive,
Cn1c(=O)nc2n(-c3ccc(Br)cc3)c3cccc(Cl)c3cc-2c1=O,inactive,
O=C(NCN1CCN(CCO)CC1)c1cnccn1,inactive,
CCOC(=O)c1ccc(NC(=O)c2csc3c2CCCCC3)cc1,inactive,
Cc1ccc(-c2csc(NC(=O)c3cccs3)n2)cc1,11.2 µM (active),
Cc1ccn2c(Nc3ccc4c(c3)OCCO4)c(-c3ccc(C)s3)nc2c1,inactive,
CCOc1ccccc1NC(=O)CCS(=O)(=O)c1cccc2nsnc12,inactive,
Cc1cccc(N2CCN(c3c(CN4CCCC4)c(=O)oc4ccccc34)CC2)c1C,inactive,
Cc1ccc(C)c(Cn2c(C(=O)O)c(CNCc3cccs3)c3ccccc32)c1,inactive,
CCOC(=O)c1ccc(N2C(=O)c3[nH]nc(-c4ccccc4)c3C2c2ccc(C(C)C)cc2)cc1 (stereo not drawn),inactive,
CCCCOc1ccc(C(=O)N2CC(=O)Nc3ccc(Br)cc3C2c2ccc(F)cc2)cc1 (stereo not drawn),inactive,
CSc1ccc(NC(=O)Cn2nnnc2-c2ccccc2F)cc1,inactive,
O=C(Nc1nc(-c2ccc(-c3ccccc3)cc2)cs1)c1cnccn1,inactive,
CCC(=O)NC(=Nc1nc2ccccc2s1)NC(=O)CC,10 µM (active),
Cc1cc(C)nc(N2CCC(C(=O)Nc3ccc4c(c3)OCCO4)CC2)n1,inactive,
COc1ccc2nc(NC(=O)c3ccc(Br)s3)sc2c1,11.2 µM (active),
CC(C)C(=O)OCC(=O)Nc1ccc2c(c1)CCC2,inactive,
CCOC(=O)c1c(C)[nH]c(C(=O)NCc2ccccc2OC)c1C,10 µM (active),
COc1ccc(NC(=O)CC2COc3ccccc3O2)c(OC)c1 (stereo not drawn),inactive,
COCCNC(=O)CSc1nc(-c2ccccc2)[nH]c1-c1ccc(C)cc1,inactive,
Cc1ccc(NC(=O)Nc2sc3nc4n(c(=O)c3c2C)CCC(C)CC4)c(Cl)c1 (stereo not drawn),inactive,
S=C(c1ccc(-c2ccccc2)o1)N1CCCCC1,12.6 µM (active),
COc1ccccc1CNc1ncnc2ccc(-c3c(C)noc3C)cc12,10 µM (active),

Structure (SMILES),Potency,"activity change, positive = activation"
CCSc1nnc(NC(=O)Cc2ccccc2OC)s1,inactive,
CCOc1ccc(Nc2c(S(=O)(=O)c3ccccc3)cnc3ccccc23)cc1,inactive,
COc1ccc(OC)c(N=Cc2c(O)[nH]c3ccccc23)c1,inactive,
Cc1cccc(CSc2ccc(-c3cccs3)nn2)c1,20 µM (active),
Brc1ccc(C2CC(c3ccccc3)=Nc3ccccc3N2)cc1 (stereo not drawn),11.2 µM (active),
CCCCOc1ccc(C(=O)NCc2ccco2)cc1,inactive,
CCOc1ccc2nc(Nc3nc4ccc(NC(C)=O)cc4s3)sc2c1,inactive,
O=C(CS(=O)(=O)Cc1ccccc1)NCC1CCCO1 (stereo not drawn),inactive,
COc1ccc(CCNC(=O)c2cc(=O)c3c(C)cc(C)cc3o2)cc1OC,inactive,
O=C(Nc1cccc(S(=O)(=O)Nc2ccc(Cl)cc2)c1)c1ccc2c(c1)OCCO2,inactive,
Cc1ccc(-c2nc(CS(=O)(=O)CC(=O)NCc3ccccc3Cl)c(C)o2)cc1,inactive,
C/C=C(\C)C(=O)OC1C(OC(=O)C2(C)OC2C)c2cc3ccc(=O)oc3cc2OC1(C)C (stereo not drawn),inactive,
COc1ccc(-c2noc(-c3ccc(C)cc3)n2)cc1,17.8 µM (active),
COc1ccc(-c2nc3ccccc3o2)cc1NC(=O)c1cc([N+](=O)[O-])ccc1N1CCOCC1,inactive,
Cc1ccc(Cn2c(C)c3cnn(CC(=O)NCc4ccccc4)c(=O)c3c2C)cc1,inactive,
CC(=O)Cc1nsc(NC(=O)c2csc3c2CCCC3)n1,inactive,
COc1ccc(S(=O)(=O)NCCc2cc3ccc(C)c(C)c3[nH]c2=O)cc1,inactive,
CN1CCN(c2ccc(NC(=O)c3ccc4c(c3)OCCO4)cc2Cl)CC1,14.1 µM (active),
Cc1cccc(NC(=O)c2cc3c(C)nn(-c4ccccc4)c3s2)c1,inactive,
CCn1cc(C(=O)N(C)Cc2ccccc2)c(=O)c2cc(S(=O)(=O)N3CCCCCC3)ccc21,inactive,
O=C(C(=O)N1CCc2ccccc2C1)N1CCc2ccccc2C1,inactive,
O=c1c(O)c(Br)ccc2c(Br)c(O)c(O)c(O)c12,inactive,
CCCOc1cc(C)c(S(=O)(=O)n2nnc3ccccc32)cc1C,inactive,

Structure (SMILES),Potency,"activity change, positive = activation"
COc1ccc(C(=O)CSc2nnc(-c3ccco3)o2)cc1,inactive,
COc1ccc(CCNC(=O)CCCCn2c(=O)c3ccccc3n(Cc3ccccc3)c2=O)cc1OC,inactive,
CC1CCC2(CC1)N=C(c1ccccc1)C(=O)N2CC(=O)Nc1ccc(F)c(Cl)c1 (stereo not drawn),inactive,
S=c1[nH]nc(-c2cccnc2)n1/N=C/C(Cl)=C\c1ccccc1,12.6 µM (active),
COC(=O)c1nc2ccccc2s1,inactive,
CCc1nnc(NC(=O)c2cccs2)s1,inactive,
Cc1cccc(-c2nnc(SCC(=O)N3CCCc4ccccc43)o2)c1,inactive,
O=C(/C=C\NCC(=O)c1ccccc1)c1ccccc1,inactive,
Cc1ccc(SCCC(=O)Nc2cc(C)on2)cc1,inactive,
CCCC12CN3CC(C)(CN(C1)C3c1ccccc1Cl)C2=O (stereo not drawn),inactive,
COc1ccc(-c2nc3c(c4c2C[C@H](c2ccccc2)OC4)CN(S(=O)(=O)c2c(C)noc2C)CC3)c(C)c1,,-6.74% [at 9.22 µM] (inactive)
COc1ccc(/C=N/NC(=O)c2cccc(C(F)(F)F)c2)cc1,inactive,
COc1ccc(-c2noc(COc3ccc(Cl)c(C)c3)n2)cc1,inactive,
O=C(CCN1C(=O)c2ccncc2C1=O)Nc1ccc2c(c1)OCCO2,inactive,
Cc1nn(CC(=O)N2CCN(c3cccc(C(F)(F)F)c3)CC2)c(=O)c2cc3sccc3n12,inactive,
COC(=O)CSc1nccc(-c2cccs2)n1,inactive,
O=C(CSc1cccc[n+]1[O-])c1ccc(-c2ccccc2)cc1,12.6 µM (active),
CCCCC(CC)CNC(=O)C1CCN(S(=O)(=O)c2cccc3nsnc23)CC1 (stereo not drawn),inactive,
Cc1noc(NS(=O)(=O)c2ccc(N/C=C/C(=O)c3ccccc3)cc2)c1C,inactive,
COc1ccc(OC)c(/C=C/C(=O)OCC(=O)Nc2ccc3c(c2)OCCO3)c1,inactive,
O=C(c1ccc2c(c1)N(Cc1ccc(Cl)cc1)C(=O)c1ccccc1S2(=O)=O)N1CCCCC1,inactive,
